# The whole screen tested about 310,000 compounds, of which about 2,200 (0.71%) showed an effect of 50% or more. Effects have a minus sign here. The entries come from a sample that favours strong results as a whole.
# Molecular target: human ether-à-go-go-related gene (hERG) potassium channel (human, UniProt Q12809)
# Assay: primary screen, population patch clamp on CHO cells stably expressing hERG; higher = less effect of the substance
# Chain of human ether-à-go-go-related gene (hERG) potassium channel (Q12809 whole entry, looked up): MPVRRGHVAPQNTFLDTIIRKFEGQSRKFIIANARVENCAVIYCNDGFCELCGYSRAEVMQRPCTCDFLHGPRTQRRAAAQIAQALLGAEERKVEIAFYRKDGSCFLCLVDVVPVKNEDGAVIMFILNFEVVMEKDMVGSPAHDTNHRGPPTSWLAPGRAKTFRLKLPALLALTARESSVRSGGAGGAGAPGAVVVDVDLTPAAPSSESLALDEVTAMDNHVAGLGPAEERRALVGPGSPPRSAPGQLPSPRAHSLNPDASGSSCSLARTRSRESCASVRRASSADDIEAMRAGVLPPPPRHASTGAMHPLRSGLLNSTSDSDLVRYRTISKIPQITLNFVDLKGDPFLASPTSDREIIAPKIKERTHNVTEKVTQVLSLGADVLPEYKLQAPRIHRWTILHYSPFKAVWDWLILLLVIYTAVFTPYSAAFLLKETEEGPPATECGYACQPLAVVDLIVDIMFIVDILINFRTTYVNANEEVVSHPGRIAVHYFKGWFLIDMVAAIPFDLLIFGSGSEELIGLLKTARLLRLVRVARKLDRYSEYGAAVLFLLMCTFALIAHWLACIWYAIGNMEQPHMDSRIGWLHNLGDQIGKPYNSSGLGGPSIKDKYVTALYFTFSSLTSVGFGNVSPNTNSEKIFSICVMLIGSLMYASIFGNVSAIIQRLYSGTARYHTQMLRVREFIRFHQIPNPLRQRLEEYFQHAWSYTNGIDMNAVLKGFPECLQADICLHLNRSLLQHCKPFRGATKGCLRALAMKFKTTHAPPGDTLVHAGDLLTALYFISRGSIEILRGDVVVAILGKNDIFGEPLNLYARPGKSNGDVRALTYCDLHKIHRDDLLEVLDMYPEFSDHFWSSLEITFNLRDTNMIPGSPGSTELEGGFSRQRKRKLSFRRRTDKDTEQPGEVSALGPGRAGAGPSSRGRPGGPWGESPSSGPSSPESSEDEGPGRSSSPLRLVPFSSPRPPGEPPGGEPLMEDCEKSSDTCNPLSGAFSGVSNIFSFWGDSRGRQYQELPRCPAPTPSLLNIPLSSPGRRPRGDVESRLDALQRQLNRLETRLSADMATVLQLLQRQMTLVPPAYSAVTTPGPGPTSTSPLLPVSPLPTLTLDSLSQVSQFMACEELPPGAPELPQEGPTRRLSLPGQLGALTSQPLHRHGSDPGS
row,SMILES,"hERG current change (%, negative = inhibition) at 1uM [%]"
1,Cc1ccc2cc(C#N)c(N3CCN(C(=O)c4cccs4)CC3)nc2c1,-1
2,C=CCc1ccccc1OCC(O)CN1CCN(c2ccc(OC)cc2)CC1.Cl (centres unmarked),-27.3
3,O=C(NCCO)/C(=C/c1ccc(Br)cc1)NC(=O)c1cccs1,-8.3
4,CCCN1CCN(c2ccc([N+](=O)[O-])cc2C#N)CC1,-57.8
5,CCn1ncc(CN2CCC(Oc3cc(C(=O)NC4CC4)ccc3OC)CC2)c1C,1.05
6,CCC(=O)c1ccccc1OCCN1CCN(CC)CC1.O=C(O)C(=O)O,-2.43
7,Cc1ccc(-c2ccnc3c(Cl)c(C)nn23)cc1,13.3
8,COc1cc(S(=O)(=O)N2CCN(C(=O)c3ccco3)CC2)ccc1Cl,8.83
9,c1ccc(Cn2c(CNc3nc4ccccc4n3CCN3CCCCC3)nc3ccccc32)cc1,-5.91
10,COc1cccc(CNC(=O)CCC2CCCN(c3cc(C)nc(N4CCCC4)n3)C2)c1 (centres unmarked),-74
11,N=c1c(S(=O)(=O)c2ccccc2)cc2c(=O)n3ccccc3nc2n1CCCN1CCOCC1,-42.5
12,CCOC(=O)c1cc2c(=O)n3ccccc3nc2n(CCCOC)c1=NC(C)=O,-15.6
13,CCCCOc1ccc(NC(=O)CN2CCN(Cc3ccccc3)CC2)cc1,1.72
14,Cn1c(CN2CCN(C(=O)c3ccccc3)CC2)nc2cc([N+](=O)[O-])ccc21,-29.6
15,Cc1ccc(-n2c(=O)cc(N3CC(C)OC(C)C3)[nH]c2=O)cc1 (centres unmarked),10.6
16,O=S(=O)(c1ccccc1)N1CCN(C2CCN(Cc3ccccc3)CC2)CC1,-64.1
17,Cc1ccc(S(=O)(=O)N2CCCC(C(=O)NNCC(=O)Nc3cc(F)ccc3F)C2)cc1 (centres unmarked),-0.56
18,COc1cccc(N2CCN(CC(=O)Nc3ccc(SC(F)F)cc3)CC2)c1,-27.7
19,Cc1c(C(=O)N(C)Cc2ccccc2)oc2ccc(S(=O)(=O)N3CCCC3)cc12,-0.449
20,Cc1ccccc1OCC(=O)Nc1ccccc1C(=O)N1CCCCC1,-4.24
21,Cc1cc(-c2ccco2)n(CC(=O)NCCCc2ccccc2)n1,14.3

row,SMILES,"hERG current change (%, negative = inhibition) at 1uM [%]"
1,CCN(CC)c1ccc2ccc(=O)oc2c1,7.92
2,Cn1ncc(Br)c1C(=O)Nc1ccc(Br)cn1,16.3
3,CCCCn1nnc(NC(=O)Cc2ccc(Cl)cc2)n1,-4.74
4,O=C(COc1ccc(Cl)cc1)N1CCN(C2CCCC2)CC1.O=C(O)C(=O)O,-68.4
5,Br.CCCn1c(=N)n(CC(=O)c2ccc(Cl)c(Cl)c2)c2ccccc21,-17.7
6,Cc1nn(C(C)C(=O)Nc2ccc(Cl)cn2)c(C)c1[N+](=O)[O-] (centres unmarked),2.84
7,Cc1c(NC(=O)c2ccc3c4c(cccc24)CC3)c(=O)n(-c2ccccc2)n1C,15.3
8,CCN1/C(=C/c2ccc3ccccc3[n+]2CC)C=Cc2ccccc21.[Cl-],-89.5
9,COCCCn1c(=NC(=O)c2ccncc2)c(C#N)cc2c(=O)n3cccc(C)c3nc21,-53.3
10,Cc1ccc(C(=O)NCCN2C3=NC[C@H](C)N3C[C@H]2Cc2ccc(O)cc2)cc1Br,9.94
11,CCN(CC)c1ccc(CN2CCC(C(=O)NCc3ccc(C)cc3)CC2)cc1.O=C(O)C(=O)O,-13.2
12,CCNC(=O)C1(c2ccccc2)CCCC1,5.42
13,CCCC1CC(C)(c2csc(Nc3ccc(OCC)cc3)n2)OC1=O (centres unmarked),-0.99
14,Cl.c1ccc(N2CCN(c3nc(NCc4ccco4)c4ccccc4n3)CC2)cc1,-9.89
15,CCN(CC)CCCN(C(C)=O)c1nc(-c2cc(OC)ccc2OC)cs1.Cl,-51
16,COc1ccc(C[C@H]2CN3C(=NC[C@@H]3Cc3ccccc3)N2CCNC(=O)CCC2CCCCC2)cc1,-60.4
17,CC(=O)N1CCN(Cc2nc3cc([N+](=O)[O-])ccc3n2C)CC1,14
18,CN(C)CCCNC(=O)/C(=C\c1ccc(-c2cccc([N+](=O)[O-])c2)o1)NC(=O)c1ccccc1,-77.9
19,Cc1cc(OCCN2CCCC2)ccc1[N+](=O)[O-].O=C(O)C(=O)O,7.94
20,CCCCN(CCCNC(=O)c1ccc(CS(=O)(=O)c2c(Cl)cccc2Cl)o1)Cc1ccccc1,-30.5
21,Cc1cc(C)nc(SCc2nnc(SCc3ccc([N+](=O)[O-])cc3)n2Cc2ccco2)n1,-57.5

row,SMILES,"hERG current change (%, negative = inhibition) at 1uM [%]"
1,O=[N+]([O-])c1ccc(OCCCCCN2CCOCC2)cc1,-24.9
2,N#Cc1ccc(CN2CCN(C(=O)c3cccc(S(=O)(=O)N4CCCCCC4)c3)CC2)cc1,-51.3
3,COc1ccc(-c2csc(/C=C/c3ccc4c(c3)OCO4)n2)cc1OC,2.68
4,CCOC(=O)c1cnc2ccc(OCC)cc2c1N1CCN(C)CC1.Cl,-15.6
5,COc1cccc(-c2nc(CS(=O)(=O)CC(=O)NCCCN3CCc4ccccc4C3)c(C)o2)c1,-56.3
6,CCN1CCN(C(=O)c2cc3c(=O)n(C)c4ccccc4c3n2C)CC1,8.54
7,O=C(N/N=C/c1ccc2c(c1)OCO2)c1ccc(COCC(F)(F)C(F)F)cc1,9.11
8,CCCNc1nc(C)cc(-c2cc(C(=O)Nc3ccccc3)on2)n1,6.25
9,O=C(CSc1nnc(-c2ccccc2Br)o1)Nc1nncs1,-63.5
10,O=c1c2cn[nH]c2[nH]c(=S)n1-c1ccccc1,14.3
11,NCCCC[C@H]1CN=C(N)N1CCc1cccc2ccccc12,9.97
12,Cc1ccc(C(=O)N/C(=C\c2cn(S(=O)(=O)N(C)C)c3ccccc23)C(=O)N2CCCC2)cc1,16
13,CCOc1ccc(N=C2NC(=O)CS2)cc1,11.1
14,COc1ccc(NS(=O)(=O)c2ccc(/C=C/C(=O)O)cc2)cc1S(=O)(=O)N1CCOCC1,10.7
15,CC(c1cccs1)N(Cc1ccco1)C(=S)Nc1ccccc1Cl (centres unmarked),11.9
16,O=C(NCCO)/C(=C\c1ccc([N+](=O)[O-])o1)NC(=O)c1ccccc1,4.89
17,CCOC(=O)c1cnc2ccc(C(=O)OC)cc2c1NCCc1ccc(OC)c(OC)c1,0.861
18,Cc1cc(N2CCN(S(=O)(=O)Cc3ccccc3)CC2)n2ncnc2n1,-11.4
19,C/C(=N\O)C(=O)NCCN(C)C,13.6
20,COc1ccccc1/C=C/CN1CCC(Oc2ccc(C(=O)N3CCCC3)cc2)CC1,10.1
21,O=C(O)C(=O)O.c1ccc(-c2ccccc2OCCCN2CCCCC2)cc1,-69.1

row,SMILES,"hERG current change (%, negative = inhibition) at 1uM [%]"
1,Cc1ccc(CN2CCN(CC(=O)NCCCN3CCN(c4ccc(F)cc4)CC3)C2=O)cc1,-56.6
2,Cc1ccc(/C=C2\SC(=S)N(CCCC(=O)Nc3ccccn3)C2=O)cc1,3.9
3,O=[N+]([O-])c1ccc(CN2CCOCCOCCOCC2)cc1,-20.5
4,Cc1ccccc1N1CCN(Cc2nc(Cc3ccccc3)no2)CC1,8.68
5,CCOC(=O)c1cnc(N2CCN(C(=O)OCC)CC2)[nH]c1=O,13.9
6,O=C(O)CCC(=O)NNC(=O)c1cccs1,15.5
7,O=C(O)C(=O)O.OC1CCCN(CC(O)COC(c2ccc(F)cc2)c2ccc(F)cc2)C1 (centres unmarked),-14.2
8,C=CCOc1ccccc1CN1CCCCCC1,11.6
9,COc1ccc(CCNC(C)CCc2ccc(OC)cc2)cc1 (centres unmarked),-2.61
10,Cc1ccc(C(=O)N/C(=C\c2ccc(-c3ccccc3[N+](=O)[O-])o2)C(=O)NCCCN2CCOCC2)cc1,-11.2
11,N=c1c(C(=O)NCCc2ccccc2)cc2c(=O)n3ccccc3nc2n1CC1CCCO1 (centres unmarked),-93.8
12,COC(=O)c1cc2c(ccn2-c2ccc(F)cc2)n1Cc1ccc(OC)cc1,0.901
13,OC(COc1ccccc1)CN1CCN(C(c2ccccc2)c2ccccc2)CC1 (centres unmarked),-24.1
14,COc1ccc(/C(C)=N/N=C2/NC(=O)CC(C(=O)O)S2)cc1 (centres unmarked),5.89
15,CCn1c2ccccc2c2cc(NC(=O)COC(=O)c3ccccc3O)ccc21,15
16,COc1ccc(-n2c(SCC(=O)NCc3cccs3)nnc2-c2ccoc2C)cc1,-55.9
17,Cc1ccc(S(=O)(=O)c2c(C)nn(-c3ccccc3)c2OC(=O)c2ccco2)cc1,5.81
18,CCCCn1nnc(NC(=O)C(c2ccccc2)c2ccccc2)n1,11.2
19,CCOC(=O)c1cnc2ccc(OCC)cc2c1NCc1cccnc1.Cl,-75.3
20,O=[N+]([O-])c1cc([N+](=O)[O-])c2nonc2c1Nc1ccc(O)cc1,2.03
